# Measurements published in PubChem BioAssay AID1159580 (chemical genetic matrix, 2015).
# In all, about 5,500 compounds went through this assay and about 2,000 (36%) were called active. Not shown: some 18% with an inconclusive outcome. The list shows a part of the results. A number with no mark means an inactive call. Rule as the data show it: active = normalized growth mostly below about 0.91 (no sharp cut-off); inconclusive = no clear call, values can overlap the other calls; inactive = mostly above about 0.92.
# Test: chemical genetic growth profiling, strain panel (AID 1159580);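 also: tested at 20 µM; growth read once vehicle control cultures reached saturation at 30 °C; 1 = growth at the plate median or of vehicle wells; lower values mean less growth of the strain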
# Details: growth OD
smiles,measurement,setting,value
CCC(=O)O[C@H]1[C@H](O[C@@H]2[C@@H](C)[C@H](O[C@H]3C[C@@](C)(OC)[C@@H](O)[C@H](C)O3)[C@@H](C)C(=O)O[C@H](CC)[C@@](C)(O)[C@H](O)[C@@H](C)C(=O)[C@H](C)C[C@@]2(C)O)O[C@H](C)C[C@@H]1N(C)C,normalized growth,"S. cerevisiae deletion strains, locus YJR066W, strain TOR1, hits give low values",0.852
same,normalized growth,"S. cerevisiae deletion strains, locus YKL009W, strain mrt4, hits give low values",0.932
same,normalized growth,"S. cerevisiae deletion strains, locus YKL068W, hits give low values",1.04
same,normalized growth,"S. cerevisiae deletion strains, locus YKL085W, strain MDH1 (second series), hits give low values",1
same,normalized growth,"S. cerevisiae deletion strains, locus YKL085W, strain MDH1, hits give low values",1
same,normalized growth,"S. cerevisiae deletion strains, locus YKL160W, strain elf1, hits give low values",0.924
same,normalized growth,"S. cerevisiae deletion strains, locus YKL190W, strain CNB1, hits give low values",1.01
same,normalized growth,"S. cerevisiae deletion strains, locus YKR001C, strain vps1, hits give low values",0.648 (active)
same,normalized growth,"S. cerevisiae deletion strains, locus YKR026C, strain gcn3, hits give low values",1.03
same,normalized growth,"S. cerevisiae deletion strains, locus YKR091W, strain srl3, hits give low values",1.02
same,normalized growth,"S. cerevisiae deletion strains, locus YLL001W, strain dnm1, hits give low values",0.87 (active)
same,normalized growth,"S. cerevisiae deletion strains, locus YLL026W, hits give low values",0.942
same,normalized growth,"S. cerevisiae deletion strains, locus YLL041C, strain sdh2, hits give low values",1
same,normalized growth,"S. cerevisiae deletion strains, locus YLR027C, strain aat2, hits give low values",0.893 (active)
same,normalized growth,"S. cerevisiae deletion strains, locus YLR039C, strain RIC1, hits give low values",0.865
same,normalized growth,"S. cerevisiae deletion strains, locus YLR058C, strain SHM2, hits give low values",0.968
same,normalized growth,"S. cerevisiae deletion strains, locus YLR102C, strain apc9, hits give low values",1.01
same,normalized growth,"S. cerevisiae deletion strains, locus YLR113W, strain HOG1, hits give low values",1.02
same,normalized growth,"S. cerevisiae deletion strains, locus YLR221C, strain rsa3, hits give low values",0.796 (active)
same,normalized growth,"S. cerevisiae deletion strains, locus YLR258W, strain gsy2, hits give low values",0.902 (active)
same,normalized growth,"S. cerevisiae deletion strains, locus YLR262C, strain YPT6 (second series), hits give low values",1.03
same,normalized growth,"S. cerevisiae deletion strains, locus YLR262C, strain YPT6, hits give low values",0.882
same,normalized growth,"S. cerevisiae deletion strains, locus YLR268W, strain sec22, hits give low values",0.988
same,normalized growth,"S. cerevisiae deletion strains, locus YLR320W, strain mms22, hits give low values",0.596 (active)
same,normalized growth,"S. cerevisiae deletion strains, locus YLR330W, strain CHS5, hits give low values",0.937
same,normalized growth,"S. cerevisiae deletion strains, locus YLR342W, strain FKS1 (second series), hits give low values",1.05
same,normalized growth,"S. cerevisiae deletion strains, locus YLR342W, strain FKS1, hits give low values",1.05
same,normalized growth,"S. cerevisiae deletion strains, locus YLR357W, strain rsc2, hits give low values",0.759 (active)
same,normalized growth,"S. cerevisiae deletion strains, locus YLR370C, strain arc18, hits give low values",1
same,normalized growth,"S. cerevisiae deletion strains, locus YLR371W, strain rom2, hits give low values",0.935
same,normalized growth,"S. cerevisiae deletion strains, locus YLR384C, strain iki3, hits give low values",1.02
same,normalized growth,"S. cerevisiae deletion strains, locus YLR418C, strain cdc73, hits give low values",0.615 (active)
same,normalized growth,"S. cerevisiae deletion strains, locus YML016C, strain PPZ1, hits give low values",1
same,normalized growth,"S. cerevisiae deletion strains, locus YML032C, strain rad52, hits give low values",0.946
same,normalized growth,"S. cerevisiae deletion strains, locus YML120C, strain ndi1, hits give low values",0.905 (active)
same,normalized growth,"S. cerevisiae deletion strains, locus YML124C, strain tub3, hits give low values",1.02
same,normalized growth,"S. cerevisiae deletion strains, locus YMR058W, strain fet3, hits give low values",0.961
same,normalized growth,"S. cerevisiae deletion strains, locus YMR078C, strain ctf18, hits give low values",0.988
same,normalized growth,"S. cerevisiae deletion strains, locus YMR125W, strain sto1, hits give low values",0.765 (active)
same,normalized growth,"S. cerevisiae deletion strains, locus YMR129W, hits give low values",1
same,normalized growth,"S. cerevisiae deletion strains, locus YMR205C, strain PFK2, hits give low values",0.8 (active)
same,normalized growth,"S. cerevisiae deletion strains, locus YMR223W, strain ubp8, hits give low values",0.982
same,normalized growth,"S. cerevisiae deletion strains, locus YMR231W, strain pep5, hits give low values",0.984
same,normalized growth,"S. cerevisiae deletion strains, locus YMR263W, strain SAP30, hits give low values",0.943
same,normalized growth,"S. cerevisiae deletion strains, locus YMR307W, strain GAS1, hits give low values",0.463 (active)
same,normalized growth,"S. cerevisiae deletion strains, locus YNL067W, strain RPL9B, hits give low values",0.948
same,normalized growth,"S. cerevisiae deletion strains, locus YNL071W, strain lat1, hits give low values",0.309 (active)
same,normalized growth,"S. cerevisiae deletion strains, locus YNL128W, strain TEP1, hits give low values",0.985
same,normalized growth,"S. cerevisiae deletion strains, locus YNL183C, strain NPR1, hits give low values",0.857
same,normalized growth,"S. cerevisiae deletion strains, locus YNL209W, strain ssb2, hits give low values",0.992
same,normalized growth,"S. cerevisiae deletion strains, locus YNL233W, strain BNI4, hits give low values",0.853 (active)
same,normalized growth,"S. cerevisiae deletion strains, locus YNL248C, strain rpa49, hits give low values",0.776 (active)
same,normalized growth,"S. cerevisiae deletion strains, locus YNL250W, strain rad50, hits give low values",1.03
same,normalized growth,"S. cerevisiae deletion strains, locus YNL271C, strain bni1, hits give low values",1.01
same,normalized growth,"S. cerevisiae deletion strains, locus YNL298W, strain CLA4, hits give low values",0.952
same,normalized growth,"S. cerevisiae deletion strains, locus YNL307C, strain MCK1, hits give low values",0.4 (active)
same,normalized growth,"S. cerevisiae deletion strains, locus YNL322C, strain KRE1 (second series), hits give low values",0.943
same,normalized growth,"S. cerevisiae deletion strains, locus YNR049C, strain mso1, hits give low values",1.01
same,normalized growth,"S. cerevisiae deletion strains, locus YNR052C, strain pop2, hits give low values",1
same,normalized growth,"S. cerevisiae deletion strains, locus YOL006C, strain TOP1, hits give low values",0.689
same,normalized growth,"S. cerevisiae deletion strains, locus YOL012C, strain htz1",0.653
same,normalized growth,"S. cerevisiae deletion strains, locus YOL147C, strain pex11, hits give low values",0.977
same,normalized growth,"S. cerevisiae deletion strains, locus YOR001W, strain rrp6, hits give low values",0.861 (active)
same,normalized growth,"S. cerevisiae deletion strains, locus YOR061W, strain CKA2, hits give low values",1.01
same,normalized growth,"S. cerevisiae deletion strains, locus YOR069W, strain VPS5, hits give low values",1
same,normalized growth,"S. cerevisiae deletion strains, locus YOR070C, strain gyp1, hits give low values",0.93
same,normalized growth,"S. cerevisiae deletion strains, locus YOR080W, strain dia2, hits give low values",0.977
same,normalized growth,"S. cerevisiae deletion strains, locus YOR083W, strain WHI5, hits give low values",0.829 (active)
same,normalized growth,"S. cerevisiae deletion strains, locus YOR106W, strain vam3, hits give low values",0.75 (active)
same,normalized growth,"S. cerevisiae deletion strains, locus YOR136W, strain idh2, hits give low values",0.978
same,normalized growth,"S. cerevisiae deletion strains, locus YOR144C, strain elg1, hits give low values",1.01
same,normalized growth,"S. cerevisiae deletion strains, locus YOR184W, strain ser1, hits give low values",0.936
same,normalized growth,"S. cerevisiae deletion strains, locus YOR231W, strain MKK1, hits give low values",0.879
same,normalized growth,"S. cerevisiae deletion strains, locus YOR265W, strain rbl2, hits give low values",0.982
same,normalized growth,"S. cerevisiae deletion strains, locus YOR270C, strain vph1, hits give low values",0.3 (active)
same,normalized growth,"S. cerevisiae deletion strains, locus YOR290C, strain snf2, hits give low values",0.786 (active)
same,normalized growth,"S. cerevisiae deletion strains, locus YOR316C, strain cot1, hits give low values",1.01
same,normalized growth,"S. cerevisiae deletion strains, locus YPL051W, strain arl3, hits give low values",0.921
same,normalized growth,"S. cerevisiae deletion strains, locus YPL055C, strain LGE1, hits give low values",0.894
same,normalized growth,"S. cerevisiae deletion strains, locus YPL078C, strain atp4, hits give low values",0.635 (active)
same,normalized growth,"S. cerevisiae deletion strains, locus YPL106C, strain sse1, hits give low values",1.06
same,normalized growth,"S. cerevisiae deletion strains, locus YPL240C, strain hsp82, hits give low values",0.904 (active)
same,normalized growth,"S. cerevisiae deletion strains, locus YPL256C, strain CLN2, hits give low values",0.953
same,normalized growth,"S. cerevisiae deletion strains, locus YPR119W, strain clb2, hits give low values",1.02
same,normalized growth,"S. cerevisiae deletion strains, locus YPR141C, strain kar3, hits give low values",1.06
same,normalized growth,"S. cerevisiae deletion strains, locus YPR163C, strain tif3, hits give low values",0.829 (active)
same,normalized growth,"S. cerevisiae deletion strains, locus YPR167C, strain met16, hits give low values",0.994
same,normalized growth,"S. cerevisiae deletion strains, strain wtn01, hits give low values",0.968
same,normalized growth,"S. cerevisiae strains, strain wild type, hits give low values",0.974
